Test results from ChEMBL document CHEMBL3988442, “University of Dundee, Small-Polar-MMV Screening Library” (2021).

target: AMP-activated protein kinase, AMPK (Homo sapiens) (UniProt P54646+O43741+P54619+Q9UGJ0+Q9Y478+Q13131+Q9UGI9); assay: AMP-dependent Kinase enzyme assay. An in vitro enzyme assay that detects ADP turnover that is directly proportional to AMPK activity. This uses naive AMPK that is activated during the assay with MK-8722; assay type: functional; design: scale not given: direction of the effect not stated beside the values; details: 30 µM

| SMILES | Percent Effect [%] |
| --- | --- |
| CC(C)Cc1cc(CNC(=O)c2cccc3c2NCCC3)no1 | 1.24 |
| CC(C)c1nc(C2CCCN2CCNS(C)(=O)=O)no1 (stereo not given) | 9.75 |
| CN(Cc1nc2ccccc2[nH]1)C(=O)CN(C)c1ccccc1 | -1.06 |
| CCC(C)Oc1ccc(CNCCNC(C)=O)cc1OC (stereo not given) | 2.89 |
| Cc1cc(NC(=O)N2CCC[C@@H]2CO)nn1-c1cccc(Cl)c1 | -3.24 |
| N#Cc1c(N)nc2c(c1-c1c[nH]nc1C1CCCCC1)CC(N)CC2 (stereo not given) | 23.9 |
| Cc1cc(N2Cc3cnn(CCO)c3C2)nc(-c2ccccc2)n1 | 4.37 |
| COc1ccc(NC(=O)N2CCOCC(CN(C)C)C2)c(C)c1 (stereo not given) | 1.75 |
| CCS(=O)(=O)CCCN1CCSCC1c1ccc(Cl)cc1 (stereo not given) | -4.64 |
| Cc1ncsc1CCC(=O)N(C)Cc1nc2ccccc2n1C | 0.381 |
| CN(C)C(=O)c1ccc2c(c1)nc(N1CC[C@H](O)C1)n2C | 1.76 |
| COCCOc1ccc(F)cc1NCc1nc2ccccc2n1C | 8.68 |
| CCN1CC(c2ccccc2)CC2(CCN(Cc3ncc[nH]3)CC2)C1 (stereo not given) | -6.2 |
| CCC(NCCn1cccn1)C(=O)Nc1cc(C)on1 (stereo not given) | 2.9 |
| COCCN1CCC(NC(=O)C/C=C/c2ccc(C(C)C)cc2)CC1 | -8.07 |
| O=C(c1cc(C2CC2)on1)N1C[C@H]2CC[C@](O)(c3ccc(F)cc3)[C@H]2C1 | 12.8 |
| CN1CC2(CCCN(C(=O)Cc3cccc(O)c3)C2)OC1=O (stereo not given) | 8.24 |
| O=C(CCN1CCOCC1)Nc1cccc(CNCc2ccsc2)c1 | -5.46 |
| CC1CN(CC(=O)NCc2ccc(F)cc2)CCN1c1nccs1 (stereo not given) | 10.2 |
| COc1ccccc1CC(=O)N(C)Cc1cc(C)on1 | -2.06 |
